PubChem BioAssay (Tox21)
Several values for one entry are separate records, joined by “and”; a condition that tells them apart may be missing. Equal entries are not always repeated. Results filed as inconclusive are left out. Entries that show only a call come without a potency. The source holds several records for some structures; these can differ, active in one and inactive in another. Activity calls are given as the source filed them. Calls come from the whole dose curve; as a rule, active = well fitted curve in the direction sought with a large enough effect in the repeat runs; inconclusive = weak or mixed curves; inactive = no such curve, though single readings can be large; an effect the other way counts as inactive or inconclusive.

Assays:
[1] = A CellTox Green Cytotoxicity Assay to monitor cytotoxicity in HEK293 cells - 32 hour (AID 1224881); note: nearly all actives have a fitted effect of over 40% in size; note: potency is the fitted concentration of half-maximal effect
Outline: (§1)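 Read-out: fluorescence of a cell-impermeant cyanine dye staining DNA of dead cells, proportional to cytotoxicity. HEK293, 600 cells/well with reagent, compound (23 nL DMSO) added after 5 h; reads at 0, 8, 16, 24, 32, 40 h.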

[2] = A CellTox Green Cytotoxicity Assay to monitor cytotoxicity in HepG2 cells - 0 hour (AID 1224882); note: nearly all actives have a fitted effect of over 35% in size; note: potency is the fitted concentration of half-maximal effect
Outline: (§2)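 HepG2, 600 cells/well premixed w/ CellTox Green; 5 h settle, 37 C/5% CO2; pintool cpd add (DMSO); 37 C, 40 h; fluorescence read at 0, 8, 16, 24, 32, 40 h.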

[3] = A CellTox Green Cytotoxicity Assay to monitor cytotoxicity in HepG2 cells - 32 hour (AID 1224883); note: nearly all actives have a fitted effect of over 50% in size; note: potency is the fitted concentration of half-maximal effect
Outline: as §2

[4] = A CellTox Green Cytotoxicity Assay to monitor cytotoxicity in HEK293 cells - 8 hour (AID 1224884); note: nearly all actives have a fitted effect of over 35% in size; note: potency is the fitted concentration of half-maximal effect
Outline: as §1

[5] = qHTS RealTime-Glo MT Cell Viability Assay in HEK293 cells - 24 hour (AID 1224886); note: nearly all actives have a fitted effect of over 50% in size; note: potency is the fitted concentration of half-maximal effect
Outline: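 Cells + reagent dispensed (600 cells/well, HEK293) → 5 h at 37 C/5% CO2 → 23 nL compound in DMSO pinned → 40 h at 37 C → luminescence read at 0, 8, 16, 24, 32, 40 h.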

[6] = A CellTox Green Cytotoxicity Assay to monitor cytotoxicity in HEK293 cells - 16 hour (AID 1224888); note: nearly all actives have a fitted effect of over 35% in size; note: potency is the fitted concentration of half-maximal effect
Outline: as §1

[7] = qHTS RealTime-Glo MT Cell Viability Assay in HepG2 cells - 0 hour (AID 1224889); note: nearly all actives have a fitted effect of over 50% in size; note: potency is the fitted concentration of half-maximal effect
Outline: (§3)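 Real-time, nonlytic viability: 600 HepG2 cells/well mixed with NanoLuc enzyme plus prosubstrate; 5 h settle, compound (DMSO) added by pintool; luminescence monitored over 40 h at 37 C.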

[8] = A CellTox Green Cytotoxicity Assay to monitor cytotoxicity in HepG2 cells - 8 hour (AID 1224890); note: nearly all actives have a fitted effect of over 45% in size; note: potency is the fitted concentration of half-maximal effect
Outline: as §2

[9] = qHTS RealTime-Glo MT Cell Viability Assay in HEK293 cells - 8 hour (AID 1224887); note: nearly all actives have a fitted effect of over 50% in size; note: potency is the fitted concentration of half-maximal effect
Outline: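 Luminescence readout at each listed time point; HEK293, 600 cells/well, RealTime-Glo MT reagent added with cells; compounds pinned (23 nL in DMSO) after 5 h at 37 C; continuous culture at 37 C.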

[10] = qHTS RealTime-Glo MT Cell Viability Assay in HepG2 cells - 16 hour (AID 1224885); note: nearly all actives have a fitted effect of over 50% in size
Outline: as §3

Compound | Potency [1] | Potency [2] | Potency [3] | Potency [4] | Potency [5] | Potency [6] | Potency [7] | Potency [8] | Potency [9] | Potency [10]
Clc1cccc(C(Cl)(Cl)Cl)n1 | inactive | inactive | 54.5 µM (active) | inactive | inactive | inactive | inactive | inactive | – | –
C=C(C)C#N | inactive | inactive | inactive | inactive | inactive and 13.8 µM (active) | inactive | inactive | inactive | inactive | –
CC(C)(C#N)N=NC(C)(C)C#N | inactive | inactive | inactive | inactive | inactive | inactive | inactive | inactive | – | –
CC1=C(C(=O)Nc2ccccc2)SCCO1 | inactive | inactive | inactive | inactive | inactive | inactive | inactive | inactive | – | –
CCOP(=S)(OCC)OP(=S)(OCC)OCC | inactive | inactive | inactive | inactive | inactive | inactive | inactive | inactive | inactive | –
c1ccc(C2CO2)cc1 (stereo unspecified) | inactive | inactive | inactive | – | inactive | inactive | inactive | inactive | inactive | inactive
CCCCCCCCCC(CC)c1ccc(S(=O)(=O)O)cc1 (stereo unspecified) | – | inactive | 54.9 µM (active) and 21.3 µM (active) and 38.9 µM (active) | – | 44.1 µM (active) and inactive | – | inactive | inactive and 34.7 µM (active) | – | inactive
CCCCOCCOC(C)=O | inactive | inactive | inactive | inactive | inactive | inactive | inactive | inactive | inactive | –
ClCC(Cl)CCl | inactive | inactive | inactive | inactive | inactive | inactive | inactive | inactive | – | –
CNC(=O)CSP(=S)(OC)OC | inactive | inactive | inactive | inactive | inactive | inactive | inactive | inactive | inactive | –
COc1ccc(C=O)cc1OC | inactive | inactive | inactive | inactive | inactive | inactive | inactive | inactive | inactive | –
CC(C)Nc1nc(Cl)nc(NC(C)C)n1 | inactive | inactive | inactive | inactive | inactive | inactive | inactive | inactive | inactive | –
[Cl-].[Cl-].[Cl-].[Fe+3] | inactive | inactive | inactive | inactive | inactive | inactive | inactive | inactive | inactive | –
C[C@]12CCC(=O)C=C1CC[C@@H]1[C@@H]2CC[C@@]2(C)[C@H]1CC[C@]2(C)O | 44 µM (active) and inactive | 19.7 µM (active) and inactive | 22.1 µM (active) | 44 µM (active) and inactive | 19.7 µM (active) | – | 14.3 µM (active) and 9.52 µM (active) | 22.1 µM (active) and inactive | inactive | –
CCNc1nc(Cl)nc(NC(C)(C)C#N)n1 | inactive | inactive | inactive | inactive | inactive | inactive | inactive | inactive | – | –
CC(C)Nc1ccc(Nc2ccccc2)cc1 | 48.8 µM (active) and 49 µM (active) | inactive | 43.6 µM (active) | inactive | 17.3 µM (active) and 19.5 µM (active) | 54.9 µM (active) | – | inactive and 49 µM (active) | 15.4 µM (active) and 17.4 µM (active) | –
CC1CC(=O)O1 (stereo unspecified) | inactive | inactive | inactive | inactive | inactive | inactive | inactive | inactive | inactive | –

Compound | Potency [1] | Potency [2] | Potency [3] | Potency [4] | Potency [5] | Potency [6] | Potency [7] | Potency [8] | Potency [9] | Potency [10]
CSc1nc(NC(C)C)nc(NC(C)C)n1 | inactive | inactive | inactive | inactive | inactive | inactive | inactive | inactive | – | –
Nc1ccc([N+](=O)[O-])cc1N | inactive | inactive | inactive | inactive | inactive | inactive | inactive | inactive | – | –
Oc1ccc(Cl)cc1Cl | inactive | inactive | inactive | inactive | inactive | inactive | inactive | inactive | – | –
CCCCSP(=O)(SCCCC)SCCCC | inactive | inactive | inactive | inactive | inactive | inactive | inactive | inactive | – | –
CCCCC(C#N)(Cn1cncn1)c1ccc(Cl)cc1 (stereo unspecified) | inactive | inactive | – | inactive | inactive | inactive | inactive | inactive | – | –
C[N+](C)(C)C | inactive | inactive | inactive | inactive | inactive | inactive | inactive | inactive | – | –
S=c1[nH]c2ccccc2[nH]1 | inactive | inactive | inactive and 21.9 µM (active) | inactive | inactive | inactive | inactive | inactive | inactive | –
COP(=S)(OC)Oc1ccc(S(=O)(=O)N(C)C)cc1 | inactive | inactive | inactive | inactive | inactive | inactive | inactive | inactive | – | –
ClC(Cl)(Cl)Br | inactive | inactive | inactive | inactive | inactive | inactive | inactive | inactive | – | –
C=CC(=O)OCC(CC)(COC(=O)C=C)COC(=O)C=C | 5.64 µM (active) and 11 µM (active) | inactive | 14.2 µM (active) | inactive | 4 µM (active) and 11 µM (active) | inactive | inactive | inactive | 28.3 µM (active) and 21.9 µM (active) | –
C=CC(Cl)CCl (stereo unspecified) | inactive | inactive | inactive | inactive | inactive | inactive | inactive | inactive | inactive | –
COc1ccc(O)c(C(C)(C)C)c1 | inactive | inactive | – | inactive | inactive | inactive | inactive | inactive | – | inactive
O=P(OCCCl)(OCCCl)OCCCl | inactive | inactive | inactive | inactive | inactive | inactive | inactive | inactive | inactive | –
N#Cc1c(Cl)c(Cl)c(Cl)c(C#N)c1Cl | 7.61 µM (active) and 6.16 µM (active) | inactive | 21.5 µM (active) and 3.47 µM (active) | 7.76 µM (active) | 2.15 µM (active) and 1.23 µM (active) | 12.1 µM (active) and 8.71 µM (active) | inactive | 48 µM (active) and 13.8 µM (active) | 12.1 µM (active) and 17.4 µM (active) | –
CNC(=O)Oc1cccc2c1OC(C)(C)C2 | inactive | inactive | inactive | inactive | inactive | inactive | inactive | inactive | inactive | –
NC(=O)CN1CCCC1=O | inactive | inactive | inactive | inactive | inactive | inactive | inactive | inactive | – | –
